# In PubChem BioAssay AID1851 (National Center for Advancing Translational Sciences (NCATS), 2009):
# Out of some 16,000 compounds screened, about 4,000 (25%) were called active. Roughly 26% stayed inconclusive and do not appear here. A selection follows. Values without a mark were called inactive. Calls come from the whole dose curve; as a rule, active = well fitted curve in the direction sought with a large enough effect; inconclusive = small, poorly fitted or top-dose-only effect, or effect the other way; inactive = no such curve, though single readings can be large or run the other way.
# Biological target: Cytochrome P450 2C9 (Homo sapiens) (UniProt P11712)
# Sequence (P11712 whole entry, looked up): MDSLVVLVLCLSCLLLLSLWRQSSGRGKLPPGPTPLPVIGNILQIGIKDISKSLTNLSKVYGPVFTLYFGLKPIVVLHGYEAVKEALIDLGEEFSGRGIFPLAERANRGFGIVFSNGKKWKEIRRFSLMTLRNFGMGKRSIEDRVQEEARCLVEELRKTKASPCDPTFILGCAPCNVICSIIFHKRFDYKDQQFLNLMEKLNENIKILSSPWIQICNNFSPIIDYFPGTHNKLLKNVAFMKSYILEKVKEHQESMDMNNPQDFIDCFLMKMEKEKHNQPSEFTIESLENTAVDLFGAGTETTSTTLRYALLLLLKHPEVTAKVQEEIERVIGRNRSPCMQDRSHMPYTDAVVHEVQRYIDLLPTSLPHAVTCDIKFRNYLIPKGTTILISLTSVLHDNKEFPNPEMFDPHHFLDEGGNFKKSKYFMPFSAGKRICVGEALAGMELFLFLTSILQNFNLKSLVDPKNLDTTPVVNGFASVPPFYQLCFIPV
# Test: Cytochrome panel assay with activity outcomes
# Conditions: recombinant CYP, pro-luciferin dealkylation, luminescence, p450-cyp2c9; series mostly up to 57.1 µM
# % is set by controls: 0 for no effect and ±100 for the full control effect.
Compound,AC50,"activity, negative = inhibition"
O=c1c(-c2ccccc2)nc2cnc(N3CCNCC3)nc2n1Cc1ccc(F)cc1,10 µM (active),–
O=C1CSc2ccc(C(=O)NCCC3=CCCCC3)cc2N1,inactive,–
COc1cc(/C=N/NC(=O)c2cccs2)ccc1OCc1ccccc1,2.24 µM (active),–
CNc1cc(CS(=O)c2ccccc2)nc(-c2ccccc2)n1 (stereo not given),inactive,–
Cc1nc(N2CCOCC2)nc(N2CCN(c3ccccc3)CC2)c1[N+](=O)[O-],3.16 µM (active),–
O=C(Nc1cccc(F)c1)N1CC[C@@]2(CCCN(C(=O)c3cnccn3)C2)C1,inactive,–
CC(C)CC(C(=O)NCC1CCCO1)N(C(=O)Cn1nnc(-c2ccc(F)cc2)n1)c1cccc(C(F)(F)F)c1 (stereo not given),7.94 µM (active),–
CC(=O)Nc1ccccc1C(=O)C(=O)O,inactive,–
COc1cccc(CNCc2ccc(SC)cc2)c1OC,inactive,–
Cc1ccccc1NC(=O)CN1CCC(n2nnc3ccccc32)CC1,inactive,–
Cc1cc(C)n(-c2nc(NC(C)C)nc(NC(C)C)n2)n1,inactive,–
CCn1c(SCC(=O)Nc2ccc3c(c2)OCCO3)nc2c(c1=O)SC(C)C2 (stereo not given),2 µM (active),–
Clc1ccccc1-c1nc(NCCN2CCOCC2)c2ccccc2n1,–,24.6% [at 2.29 µM]
OCCNc1ncnc2nc[nH]c12,–,-11.4% [at 11.4 µM]
Cc1cc2cc3c(C)cc(=O)oc3c(C)c2o1,–,-0.447% [at 25.6 µM]
Cc1ccc(-c2ccc(CCC(=O)O)n2CC2CCCO2)cc1 (stereo not given),inactive,–
Cc1cc(C(=O)CSc2nnc(-c3ccccc3)o2)c(C)n1CC1COc2ccccc2O1 (stereo not given),3.55 µM (active),–
O=C1CN(C(=O)c2ccc(Br)o2)C(c2ccc(F)cc2)c2cc(Cl)ccc2N1 (stereo not given),6.31 µM (active),–
COc1ccc(-n2c(=O)c(C)nc3cnc(N4CCOCC4)nc32)cc1,inactive,–
CS(=O)(=O)N1CCC[C@@]2(CCN(c3ccccn3)C2)C1,inactive,–

Compound,AC50,"activity, negative = inhibition"
Cc1cc(O)c(C(C)C)cc1N=Cc1ccccc1O,0.631 µM (active),–
O=C(c1cnccn1)N1CCC[C@@]2(CCN(c3cccc(-c4ccccc4)c3)C2)C1,7.94 µM (active),–
CC#C[C@@]1(O)CC[C@H]2[C@@H]3CCC4=CC(=O)CCC4=C3[C@H](c3ccc(N(C)C)cc3)C[C@]21C,3.98 µM (active),–
CCCN(CCC)C(=S)NC(=O)c1ccc(Cl)cc1Cl,3.55 µM (active),–
COc1cc(N2CCOCC2)ncn1,inactive,–
[O-][N+](CCO)(CCO)c1ncnc2nc[nH]c12,–,27.7% [at 11.4 µM]
CC(=O)N[C@@H](CC(=O)O)C(=O)O,inactive,–
O=C1CCCc2ccccc2N1Cc1ccccc1Cl,10 µM (active),–
CN1CCN(c2ncc3nc(-c4cc(F)cc(F)c4)c(=O)n(CCc4ccccc4)c3n2)CC1,inactive,–
CC(=O)c1c(O)c(C)c(-c2ccccc2)n(-c2ccccc2)c1=O,14.1 µM (active),–
CN1CCN(C2=Cc3ccccc3Oc3ccc(Cl)cc32)CC1,inactive,–
CCOC(=O)CCCN,–,4.7% [at 11.4 µM]
Cc1ccc(S(=O)(=O)N(C)CC(=O)O/N=C(\N)c2ccccn2)cc1,inactive,–
CCCCCCCC/C=C\CCCCCCCC(=O)NCc1ccc(O)c(OC)c1,inactive,–
CCN(CC)CCNC(=O)c1cc(Cl)c(N)cc1OC,inactive,–
O=C(c1ccco1)N1CCC[C@@]2(CCN(c3ccccc3)C2)C1,inactive,–
FC(F)(F)c1ccccc1-c1cc(NCc2cccnc2)ncn1,–,16.9% [at 2.29 µM]
O=C1[C@H]2[C@H]3[C@H](O)[C@H](O)C/C(=N/OC[C@@H](O)COCc4ccco4)[C@H]3CC[C@@H]2C(=O)N1C[C@@H]1CCCO1,–,7.75% [at 11.4 µM]
O=C(c1cc2sccc2n1Cc1ccccc1)N1CCN(c2nc3ccccc3s2)CC1,2.82 µM (active),–
c1ccc2c(Nc3ccncc3)nc(-c3ccoc3)nc2c1,–,-11.6% [at 2.29 µM]

Compound,AC50,"activity, negative = inhibition"
Cc1ccccc1-c1nc(Nc2ccncc2)c2ccccc2n1,–,-3.63% [at 2.29 µM]
CCCC[C@@H]1C[C@H]1C(NC(=O)c1ccco1)c1ccc(Cl)cc1 (stereo not given in full),3.98 µM (active),–
COc1cc(O)oc1C=Nc1ccc(Cl)cc1,22.4 µM (active),–
CC1(C)CC(=O)c2c(Cc3ccccc3)n[nH]c2C1,14.1 µM (active),–
N#Cc1cccc(-c2cncnc2NCc2ccccc2)c1,–,-4.42% [at 2.29 µM]
COC(=O)[C@@]1(Cc2ccc(F)cc2)[C@H]2c3cc(C(=O)N4CCCC4)n(Cc4ccc(Cl)c(C(F)(F)F)c4)c3C[C@H]2CN1C(=O)c1ccccc1,12.6 µM (active),–
O=C1C(Cc2ccccc2)SC(=Nc2ccccc2)N1c1ccccc1 (stereo not given),15.8 µM (active),–
Cc1ccc(Cn2cnc3c(nnn3Cc3ccc(Cl)cc3)c2=O)cc1,inactive,–
Cc1ccc(C(=O)N/C(=C\c2ccc([N+](=O)[O-])cc2)C(=O)NCCc2ccccc2)cc1,inactive,–
O=C1CN(c2nc(-c3ccccc3)c3cc(Br)ccc3n2)c2ccccc2N1,inactive,–
COc1cccc(Cn2c(=O)c(CCc3ccccc3)nc3cnc(N4CCN(C)CC4)nc32)c1,25.1 µM (active),–
Cc1ccc2nc(SCC(=O)c3ccc4c(c3)OCO4)[nH]c2c1,5.01 µM (active),–
O=C(O)CC[C@@H](C(=O)O)N1C(=O)c2ccccc2C1=O,inactive,–
CC/C(O)=C(\C#N)c1nnc2n1CCCCC2,inactive,–
OC[C@@H](O)CN1CCN(c2ccccc2)CC1,inactive,–
Cc1ccc(NC(=O)NNC(=O)C2CC(c3cccnc3)=NO2)cc1 (stereo not given),inactive,–
Cc1ccc(-n2ccc(=O)c(-c3ccnc(SCc4cccc(Cl)c4)n3)n2)cc1,3.16 µM (active),–
COc1cc2c(cc1OC)-c1cc(=Nc3c(C)cc(C)cc3C)n(C)c(=O)n1CC2,1.26 µM (active),–
CN(C)CCN1C(=O)C(O)=C(C(=O)c2cc3ccccc3o2)C1c1cccc(Br)c1 (stereo not given),inactive,–
O=C(O)/C(=C/c1c(C(=O)O)[nH]c2cc(Cl)cc(Cl)c12)c1ccccc1,inactive,–
